Experimental data reported in PubChem BioAssay (NCI).
This is part of a sample that, as a whole, favours compounds with a hit. Of some 83,000 tested, about 20% had one in any assay.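 Single-concentration screen, 48 h exposure, 96-well plates. Endpoint: percent growth. Below 10 = active.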 A number with no mark means an inactive call. Active and inactive are the calls of the source.

Legend:
Assay in all cases: NCI-60 one-dose screen, 48 h (100 = growth as untreated, 0 = no growth, -100 = all killed)
Details in all cases: 10 µM unless noted
HCT-15 colon = tested on: HCT-15 colon
HT29 colon = tested on: HT29 colon
SNB-75 CNS = tested on: SNB-75 CNS
SNB-19 CNS = tested on: SNB-19 CNS
U251 CNS = tested on: U251 CNS
PC-3 prostate = tested on: PC-3 prostate
SK-MEL-5 melanoma = tested on: SK-MEL-5 melanoma
UACC-62 melanoma = tested on: UACC-62 melanoma
LOX IMVI melanoma = tested on: LOX IMVI melanoma
SK-MEL-28 melanoma = tested on: SK-MEL-28 melanoma
SK-MEL-2 melanoma = tested on: SK-MEL-2 melanoma
EKVX NSCLC = tested on: EKVX NSCLC
SN12C renal = tested on: SN12C renal
UO-31 renal = tested on: UO-31 renal
TK-10 renal = tested on: TK-10 renal
ACHN renal = tested on: ACHN renal
CAKI-1 renal = tested on: CAKI-1 renal
A498 renal = tested on: A498 renal
CCRF-CEM leukemia = tested on: CCRF-CEM leukemia
MOLT-4 leukemia = tested on: MOLT-4 leukemia

Compound | growth (HCT-15 colon) | growth (HT29 colon) | growth (SNB-75 CNS) | growth (SNB-19 CNS) | growth (U251 CNS) | growth (PC-3 prostate) | growth (SK-MEL-5 melanoma) | growth (UACC-62 melanoma) | growth (LOX IMVI melanoma) | growth (SK-MEL-28 melanoma) | growth (SK-MEL-2 melanoma) | growth (EKVX NSCLC) | growth (SN12C renal) | growth (UO-31 renal) | growth (TK-10 renal) | growth (ACHN renal) | growth (CAKI-1 renal) | growth (A498 renal) | growth (CCRF-CEM leukemia) | growth (MOLT-4 leukemia)
CC(C)(C)OC(=O)N1C/C(=C\c2cccs2)C(=O)/C(=C/c2cccs2)C1 | 85.1% | 86.4% | 78.9% | 94.5% | 83.7% | 74.7% | 87.9% | 66.7% | 90.9% | 106% | 95.6% | 99.5% | 93.6% | 71.4% | 110% | 97.2% | 67.2% | 81.9% | 51.7% | 69.4%
O=C(OCCCCOC(=O)n1cnc2ccccc21)n1cnc2ccccc21 | 103% | 97% | 96% | 97.7% | 99.5% | 91.8% | 101% | 96.3% | 92.9% | 108% | 101% | 98.7% | 96% | 78.9% | 110% | 101% | 93.2% | 89.3% | 101% | 86.2%
Nc1nc(N)c2nc(CNc3ccc(C(=O)CC(CCC(=O)O)C(=O)O)cc3)cnc2n1 (stereo not drawn) | 33.3% | 36.7% | 71.7% | 42.9% | 36.2% | 33.6% | 22.8% | 26.6% | 20.5% | 68.7% | -6.72% (active) | 42.8% | 30.9% | 8.63% (active) | 74.7% | 27.2% | -3.87% (active) | 51.4% | 17.8% | 33%
C#CCN1C(=O)/C(=c2\sc3n(c2=O)C2C(NN=3)N(CC)C(=O)N2CC)c2ccccc21 (stereo not drawn) | 16% | 7.7% (active) | -25.2% (active) | 28% | 11.2% | 22.7% | 12.4% | 25.2% | 27.1% | 43.4% | 45.1% | 64.9% | 32.4% | 40.1% | 39.7% | 19.8% | 23.5% | -33.8% (active) | – | 20.9%
Nc1nc(Cl)c2c(ncn2Cc2ccc(CCl)cc2)n1 | 84.9% | 91% | 100% | 93.2% | 81.4% | 77.6% | 70.3% | 78.4% | 69.7% | 101% | 98.6% | 103% | 93.4% | 70.5% | 78.9% | 83.3% | 102% | 97.3% | 1.58% (active) | 103%
C#CCN1C(=O)/C(=c2\sc3n(c2=O)NC2C(N=3)N(CC)C(=O)N2CC)c2ccccc21 (stereo not drawn) | 43.8% | 26.2% | 14.2% | 89.1% | 94.4% | 47.5% | 53% | 54.1% | 60.3% | 57.3% | 91.3% | 69.7% | 71% | 47.9% | 96.5% | 54.4% | 30.1% | 36.8% | – | 68.5%
CCCCCCCN(CCCCCCC)C(=N)c1ccc(OC)c2ccccc12 | -81.4% (active) | -78.8% (active) | -98.2% (active) | -80.7% (active) | -90.5% (active) | -92.3% (active) | -93.2% (active) | -76.5% (active) | -98.7% (active) | -82.9% (active) | -82.5% (active) | -21.7% (active) | -75.4% (active) | -86.6% (active) | -89.4% (active) | -91.9% (active) | -12.2% (active) | -52.9% (active) | -43.5% (active) | -50.4% (active)
CCCCCCCCCCCCCCCCCCOc1cccc(CCOP(=O)(O)OCC[N+](C)(C)C)c1 | 87% | 73.7% | 83.1% | 83.6% | 67.7% | 2.55% (active) | 91.1% | 85.2% | 77.3% | 94.2% | 90.4% | 97% | 91.1% | 91.5% | 36.5% | 95.8% | 55.3% | 99.2% | – | 104%
O=C1Nc2cc(Cl)ccc2Oc2cc(Oc3ccccc3)ccc21 | 46.7% | 17.4% | 50.9% | 72.7% | 74.1% | 75.2% | 34.5% | 59.6% | 51.5% | 71% | 48% | 72% | 68% | 53.4% | 78% | 83.7% | 51% | 67.1% | 54.6% | 45.9%
CCN(Cc1ccc(CN(CC)C(=O)C(Cl)(Cl)Cl)cc1)C(=O)C(Cl)(Cl)Cl | 94.2% | 77.5% | 87.7% | 106% | 91.6% | 64.9% | 71.2% | 82.7% | 78.3% | 96.2% | 89% | 68.3% | 97.8% | 78.7% | 96.1% | 91.1% | 72% | 82.6% | – | 29.9%
CC(CCc1ccccc1)NC(=O)c1n[nH]c(=O)c2ccccc12 (stereo not drawn) | 101% | 105% | 96.6% | 115% | 103% | 95.7% | 98.9% | 93.9% | 95.4% | 118% | 79.2% | 105% | 107% | 47.5% | 89.6% | 97.8% | 104% | – | 83.4% | 83.4%
CCN(CC)CCCNc1nc(C)cc(Nc2ccc3nc(C)cc(N)c3c2)n1 | 105% | 92.5% | 90.9% | 108% | 100% | 76% | 112% | 117% | 95.6% | 111% | 36.1% | 96.2% | 94.7% | 89.7% | 88% | 101% | 95.6% | 125% | 99.4% | 112%
O=C1CCCCN1CCCCC#Cc1ccccc1C#Cc1ccc([N+](=O)[O-])cc1 | 17.4% | 28.4% | 66.1% | 70.2% | 28% | 31.9% | 3.34% (active) | 25.8% | 6.11% (active) | 46.1% | 5.87% (active) | 74.8% | 67.4% | 7.05% (active) | 80.6% | 34% | 58.4% | – | 21.4% | 18.7%
COc1ccc(NC(=O)/N=c2\oc3c(OC)cccc3cc2-c2cc3ccccc3[nH]2)cc1 | 73.3% | 57.7% | -8.95% (active) | 36.2% | 34.1% | 39.3% | 60.6% | 65.6% | 73.1% | 81.9% | 75.9% | 72.3% | 78.1% | 90.4% | 42% | 34.9% | 49% | 75% | – | 112%
O=C1CCCCC=C1C[N+](=O)[O-] | 75.2% | 83.3% | 105% | 97.5% | 88.4% | 85.5% | 71.9% | 91.8% | 81.1% | 89.2% | 102% | 103% | 95.7% | 53.5% | 107% | 75.8% | 76% | 117% | 54.2% | 42.5%
O=C1CCC/C=C\C[C@H]2C=CC(=O)/C2=C/C[C@H](C/C=C\CC(F)(F)F)O1 | -5.57% (active) | -28.9% (active) | 68.7% | 11.3% | -65.5% (active) | -42.5% (active) | -90.7% (active) | -12.1% (active) | -88.2% (active) | -28.6% (active) | -20.9% (active) | -17.7% (active) | -6.43% (active) | -93% (active) | -33.6% (active) | -84.8% (active) | 16% | -75.2% (active) | -5.64% (active) | -0.696% (active)
